Bioassay records as filed in PubChem.
In the library only some 3.1% were active in any assay of this set; here they are far more common.
mIDH1 inhibitor: blocks human mutant IDH1 R132H enzyme; Potency, µM (top dose mostly 76.6 µM), for inactives: at the top dose activity change, negative = inhibition, most hits filed as inhibitors; O75874; AID 602179; 390,000 compounds, 0.093% hits; IDH1-R132H enzyme, NADPH consumption, diaphorase/resazurin fluorescence; note: % is set by controls: 0 for no effect and ±100 for the full control effect; nearly all actives have a fitted effect of over 65% in size
Target sequence (O75874 whole entry R132H, stated change not applied): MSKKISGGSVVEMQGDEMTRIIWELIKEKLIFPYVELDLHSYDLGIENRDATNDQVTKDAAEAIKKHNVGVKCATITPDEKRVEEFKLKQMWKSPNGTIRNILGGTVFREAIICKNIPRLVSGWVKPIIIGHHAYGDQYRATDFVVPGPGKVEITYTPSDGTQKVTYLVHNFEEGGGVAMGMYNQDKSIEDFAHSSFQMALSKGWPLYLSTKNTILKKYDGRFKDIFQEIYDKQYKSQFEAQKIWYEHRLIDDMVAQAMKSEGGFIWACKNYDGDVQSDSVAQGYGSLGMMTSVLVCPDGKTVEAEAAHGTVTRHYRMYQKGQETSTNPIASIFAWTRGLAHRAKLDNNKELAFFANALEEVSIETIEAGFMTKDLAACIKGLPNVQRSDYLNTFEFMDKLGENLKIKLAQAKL
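IDH1-R132H (0.5 ug/mL dispensed) in pH 7.5 Tris buffer was preincubated 30 min with compound, then given a substrate mix of 0.016 mM NADPH and 2 mM alpha-KG for 80 min at room temperature; remaining NADPH was read by diaphorase/resazurin fluorescence.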
Nrf2 block: blocks Nrf2 signaling. A549 ARE-Fluc reporter, luciferase luminescence, 18-24 h. Potency, µM (top dose mostly 46 µM), for inactives: at the top dose activity change, negative = inhibition, actives largely listed as inhibitors. 360,000 compounds, 2.1% hits; note: % is set by controls: 0 for no effect and ±100 for the full control effect; nearly all actives have a fitted effect of over 60% in size
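Reporter: ARE-Fluc in A549. Exposure: 18-24 h, 37 °C, 5% CO2, 5% FBS OPTI-MEM. Readouts: fluorescent cytotoxicity (CellTiter-Fluor), then luminescent Nrf2 signal after BugLite.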
Mito fusion act: mitochondrial division inhibition or fusion activation | S. cerevisiae fusion-defective mutant growth rescue, CellTiterGlo 48 h | Potency, µM (titrated, usually from 46.1 µM), for the others: at the highest dose growth rescue (activation), most hits filed as activators | 320,000 compounds, 0.23% hits; note: % of control where 0% means no effect; nearly all actives have a fitted effect of over 45% in size
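Read-out: ATP-based luminescence (CellTiterGlo, 10 min ambient) reporting growth of fusion-defective ts yeast after 48 hours at 37C on glycerol/ethanol YPEG medium in the presence of compound.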
A549 tox: kills or reduces viability of A549 cells in Nrf2 counter-screen; A549 ARE-Fluc cells, CellTiter-Fluor viability, 18-24 h; Potency, µM (titrated, usually from 46 µM), without a hit: at the highest dose activity change, negative = cytotoxicity, usual class: inhibitors; 390,000 compounds, 0.16% hits; note: % is set by controls: 0 for no effect and ±100 for the full control effect
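A549 ARE-Fluc cells in 5% FBS OPTI-MEM, 5000 cells/well, rested 2 h then exposed to compounds in concentration-response for 18-24 h at 37 °C. Viability by CellTiter-Fluor fluorescence (Ex 405/Em 525) after 30 min; luciferase luminescence (BugLite, 15 min, RT) read afterwards.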
TrxR1 inh: inhibitors of rat thioredoxin reductase 1 | O89049 | recombinant rTrxR1, NADPH fluorescence consumption, selenite substrate | Potency, µM (highest dose often 114 µM), for inactives: top-dose activity change, negative = inhibition, usual class: inhibitors | 390,000 compounds, 1% hits; note: % is set by controls: 0 for no effect and ±100 for the full control effect; nearly all actives have a fitted effect of over 65% in size
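Rat TrxR1 (90 nM in the dispensed reagent) was pre-reduced with 400 uM NADPH for 5 min at room temperature, then incubated with compound for 15 min. After 400 uM selenite was added, NADPH fluorescence (Ex 340/Em 450 nm) was followed for 8 min.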
TrxR1 substrate: is turned over as a substrate by rat TrxR1 | Potency, µM (doses to about 114 µM), for the others: at the top dose activity change, negative = substrate turnover | 390,000 compounds, 0.01% hits | purified TrxR1 substrate turnover, NADPH consumption readout | O89049; note: % is set by controls: 0 for no effect and ±100 for the full control effect; nearly all actives have a fitted effect of over 50% in size
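Rat TrxR1, dispensed at 90 nM, was prereduced with 400 uM NADPH (final) for 5 min at ~22 deg C, then incubated with compound 15 min before 400 uM selenite. A first-read NADPH fluorescence drop versus no-compound background flagged substrates.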
* hit, by the source's call; ? = inconclusive; · = no result given; [ ] = remark or other dose. Calls come from the whole dose curve; as a rule, active = well fitted curve in the direction sought with a large enough effect; inconclusive = small, poorly fitted or top-dose-only effect, or another doubt; inactive = no such curve, though single readings can be large; an effect the other way counts as inactive or inconclusive. Potency is the fitted concentration of half-maximal effect.

SMILES | mIDH1 inhibitor | Nrf2 block | Mito fusion act | A549 tox | TrxR1 inh | TrxR1 substrate
Cc1cccc(NC(=O)Nc2nnc(N3CCCCC3C)s2)c1C (stereo unspecified) | 5% | 14% | 2% | -2% | 9% | 5%
CCc1cccc(NS(=O)(=O)c2ccc3c(c2)NC(=O)C(C)S3)c1 (stereo unspecified) | -5% | 16µM* | 6% | -1% | 10% | -9%
CN(C)c1ncc(C(=O)NCc2ccccc2Cl)cn1 | · | · | · | 1% | 15%[57.1 µM] | 12%[57.1 µM]
CNC(=O)CCc1nc(-c2ccc(C(C)(C)C)cc2)no1 | 7% | -13% | 5% | 3% | 3%[57.1 µM] | -3%
CCn1c(=NC(=O)CS(=O)(=O)c2ccc(F)cc2)sc2cccc(OC)c21 | 2% | 21µM* | 9% | -1% | -1% | 0%
CC(C)COc1ccc(CN=C(N)N=C(N)N)cc1Cl | 7% | 5% | -7% | -3% | 6% | 3%
CCS(=O)(=O)c1ncc(Cl)c(C(=O)N(Cc2ccccc2)c2ccc(OC)cc2)n1 | -7% | 23µM* | · | ? | 3.5µM* | 4%
O=c1c(C(c2ccc(F)cc2)c2c(O)nc3n(c2=O)CCCS3)c(O)nc2n1CCCS2 | 1% | 0% | -4% | -3% | 14µM* | -4%
Clc1ccc(CSc2nc3ncccc3[nH]2)cc1 | 2% | ? | · | 8% | 9% | -2%
CC(C)c1ccccc1-n1c(SCC(=O)c2ccc3c(c2)NC(=O)CO3)nc2ccccc2c1=O | -4% | 2.9µM* | 21% | -19% | 23%[57.1 µM] | -14%
CN(C)CC1CCC/C(=C/c2ccc(Cl)cc2)C1=O (stereo unspecified) | 3% | 14% | · | -6% | ? | 10%[57.1 µM]
O=C(CSc1nnc(-c2cnccn2)n1Cc1ccco1)c1ccc(Cl)cc1 | 0% | 7% | 9% | -3% | 13µM* | 6%
CN(CC(=O)Nc1ccccc1Cl)C(=O)c1cccc(S(=O)(=O)N2CCN(c3ccc(F)cc3)CC2)c1 | -16% | 5.2µM* | -1% | -15% | 15% | -6%
CN1CCN2c3ccccc3CC3(C(=O)OC(C)(C)OC3=O)C2C1 (stereo unspecified) | · | 4% | · | 3% | 11% | -1%
Cc1nc(SCC(=O)c2ccccc2)c(C#N)c(-c2ccco2)c1C(=O)NCc1ccco1 | 3% | -16% | 6% | 2% | 50µM* | 15%
C#CCNC(=O)C1=C[C@@H](C)[C@H](CCCO)[C@@H](OCC)O1 | 4% | -7% | · | 7% | 18µM* | -2%[57.1 µM]
S=C(NCCCN(Cc1ccc(Cl)cc1)c1ccc(Br)cn1)NCc1ccc2nc[nH]c2c1 | · | ? | · | 0% | 0% | 1%
COc1ccc(CCNC(=O)c2c(C)oc3ncn(CC(C)C)c(=O)c23)cc1OC | -16% | -26% | · | -4% | 19% | 1%
Cc1cc(NC(=O)c2sc(Nc3cccc(C(F)(F)F)c3)nc2N)no1 | 1% | 16µM* | 13% | ? | -6% | -15%
CC(C)Oc1ccccc1C1CC(=O)Nc2cc3c(cc21)OCCO3 (stereo unspecified) | 13% | 8.2µM* | ? | ? | 6% | 2%
COc1ccc(NC(=O)CSC2=Nc3ccccc3C3=NC(CCC(=O)NCc4ccc(F)cc4)C(=O)N23)cc1Cl (stereo unspecified) | -11% | ? | · | -26% | 13% | -2%
O=C(N/N=C/c1ccc2c(c1)OCO2)c1ccc2c(c1)OCO2 | 2% | 20% | 0% | 2% | 24% | 14%
COc1ccc(N2CCN(C(=O)c3ccc(N(C)S(=O)(=O)c4ccc(OC)cc4)cc3)CC2)cc1 | 7% | 26µM* | -6% | 10% | 7%[57.1 µM] | 3%[57.1 µM]
O=C(Nc1ccc(Br)c(C(F)(F)F)c1)c1ccccc1 | 10% | ? | 22µM* | -5% | -12% | -11%
O=C(CCS(=O)(=O)c1cccc2nonc12)Nc1c(F)cccc1F | 0% | 2%[9.27 µM] | · | 2% | 32µM* | 10%[2.29 µM]
SMILES | mIDH1 inhibitor | Nrf2 block | Mito fusion act | A549 tox | TrxR1 inh | TrxR1 substrate
CCc1cccc(CC)c1NC(=O)CSc1nc2ccc(N3C(=O)C4C(C3=O)[C@H]3C=C[C@@H]4C3)cc2s1 (stereo partly specified) | 18% | 13µM* | 12% | -10% | -6%[57.1 µM] | -1%[57.1 µM]
Cc1ccc(S(=O)(=O)c2c(N)n(CCN3CCOCC3)c3nc4ccccc4nc23)cc1C | 10% | -26% | -3% | -11% | 39% | 33%
N#Cc1ccc(OCc2nnc(SCC(=O)N3CCCc4ccccc43)n2-c2ccccc2)cc1 | 1% | -11% | 3% | 0% | 7% | -2%
COC(=O)N1CCCc2cc(S(=O)(=O)NCc3ccccc3)ccc21 | 7% | 23µM* | · | -8% | -2% | -3%
COc1ccc(S(=O)(=O)CCC(=O)N2CCN(c3ccc([N+](=O)[O-])cc3)CC2)cc1 | -18% | ? | -1% | -20% | 2% | -4%
Cc1ccc(-c2nc(CS(=O)CC(=O)NCCCc3ccccc3)c(C)o2)cc1 (stereo unspecified) | 18% | 4% | -4% | -3% | ? | 1%
COc1ccnc(Oc2cccc(C(F)(F)F)c2)c1C(=O)N/C=N/OCc1ccccc1F | 14% | 21µM* | 1% | -14% | 23%[57.1 µM] | -9%[57.1 µM]
COc1ccccc1C(=O)NCC1CCN(c2ccc(S(=O)(=O)N3CCOCC3)cc2)CC1 | 1% | 23µM* | 3% | ? | 7% | 0%
CC(=O)Nc1nonc1-c1nnc(SCc2ccc(Cl)cc2)n1C | 5% | -23% | · | -7% | 6% | 4%
CCNc1nc(NCC)nc(N/N=C/c2ccc([N+](=O)[O-])o2)n1 | 3% | ? | -1% | -9% | 45µM* | -17%
CCCOC(=O)c1c(NC(=O)C(C)Sc2nc(-c3ccccc3)cc(C(F)(F)F)n2)sc(C(=O)N(C)C)c1C (stereo unspecified) | -7% | 21µM* | · | -22% | 22% | -4%
Cc1c(P(=S)(c2ccccc2)c2ccccc2)[n+]2ccccc2n1CC(=O)c1ccccc1 | · | -7% | · | 3% | · | ·
Cc1cccc(NC(=O)COC(=O)c2cccc3c2C(=O)c2ccccc2C3=O)c1C | 3% | 15µM* | 29% | -13% | 4% | 5%
O=C(NC1CCCC1)C(c1ccc(F)cc1)N(Cc1ccccc1Cl)C(=O)CCl (stereo unspecified) | -7% | -15% | -9% | -16% | 32µM* | -1%
COCCn1c(=NC(=O)c2ccc3c(c2)OCCO3)sc2cc(C(=O)OC)ccc21 | -7% | · | · | 3% | 11%[57.1 µM] | 2%[57.1 µM]
CCOC(=O)C1CCN(C(=O)C2CCN(S(=O)(=O)c3c(C)noc3/C=C/c3ccc(C)cc3)CC2)CC1 | 14% | · | · | -1% | 22%[57.1 µM] | 4%[57.1 µM]
C[C@H](CO)N1C[C@H](C)[C@@H](CN(C)CC2CCCCC2)Oc2c(NS(=O)(=O)c3ccccc3)cccc2C1=O | 1% | -4% | · | 1% | 9%[57.1 µM] | 7%[57.1 µM]
Nc1ccc(/C=C/c2ccnc3ccccc23)cc1[N+](=O)[O-] | · | · | · | · | 1% | -4%[0.0914 µM]
